Screens: PubChem, National Center for Advancing Translational Sciences (NCATS)
HepG2 tox: HepG2 cytotoxicity, counter-screen for TGF-b inhibitors; HepG2 CAGA-GFP viability, ATP luminescence, 18 h; Potency, µM (doses to about 46.1 µM), without a hit: at the top dose activity change, negative = cytotoxicity, actives largely listed as cytotoxic; 410,000 compounds, 0.76% hits; AID 588856
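CellTiter-Glo luminescence gave cytotoxicity after 18 hours at 37 degrees C. The cells were HepG2 CAGA-GFP in 1% FBS DMEM, stimulated with 500 pg/mL TGF-beta after compound addition. %Activity was normalised to no-cell wells (complete cell-killing) and DMSO (no toxicity), and curves were fitted and classified.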
ATXN2 expr inh: inhibitors of ATXN2 expression; Potency, µM (highest dose often 57 µM), for the others: at the top dose activity change, negative = inhibition, hits mostly inhibitors; AID 1745845; 360,000 compounds, 0.72% hits; HEK-293 ATXN2-luciferase reporter, luminescence, 24 h; note: % is set by controls: 0 for no effect and ±100 for the full control effect; nearly all actives have a fitted effect of over 55% in size
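ATXN2-luciferase reporter cells (luciferase flanked by upstream and downstream ATXN2 gene portions) were treated 24 h at 37 °C with compounds at up to 57 uM. SteadyGlo luminescence gave expression; GF-AFC fluorescence gave viability.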
S2 tox: cell viability loss in ATXN counter-screen; S2 cells (HEK-293 line with an ATXN2-luciferase reporter) viability, CellTiter-Fluor protease fluorescence, 24 h; Potency, µM (series often up to 56.7 µM), hits mostly cytotoxic; 400,000 compounds, 0.49% hits; AID 651635; note: nearly all actives have a fitted effect of over 40% in size
HTT ATP protect: protects HTT-Q103 PC12 cells, measured by ATP | PC12 HTT-Q103 induced, cytoprotection, ATP luminescence, 40 h | Potency, µM (titrated, usually from 56.4 µM), for the others: cytoprotection (ATP increase), usual class: activators | 230,000 compounds, 0.14% hits | AID 1471; note: % of control where 0% means no effect; nearly all actives have a fitted effect of over 45% in size
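Cells were plated at 1500 per well in phenol red-free DMEM with 5% equine and 5% calf serum. Tebufenozide (100 nM final) and compounds were added, then ATPlite reagent, and luminescence was read.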
TGFb SMAD3 inh: inhibitors of TGF-b signaling; HepG2 CAGA-GFP TGF-b/SMAD3 reporter, GFP fluorescence, 18 h; TGF-beta stimulated, 500 pg/mL final; Potency, µM (doses to about 46.1 µM), without a hit: top-dose activity, negative = inhibition, most hits filed as inhibitors; 410,000 compounds, 1.2% hits; AID 588855; note: % is set by controls: 0 for no effect and ±100 for the full control effect; nearly all actives have a fitted effect of over 65% in size
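TGF-beta reporter screen: HEPG2 CAGA-GFP, 1% FBS, 500 pg/mL TGF-beta final, 18 h; per-cell GFP summed per well; curves fitted and categorized by class.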
HttQ103 aggreg: inhibitors of mutant huntingtin aggregate formation in PC12 cells; PC12 HttQ103-GFP aggregates, Acumen cytometry, 40 h; Potency, µM (highest dose often 46.1 µM), for the others: at the top dose activity change, negative = inhibition, actives largely listed as inhibitors; 220,000 compounds, 1.1% hits; AID 1688; note: % is set by controls: 0 for no effect and ±100 for the full control effect; nearly all actives have a fitted effect of over 60% in size
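PC12 cells with ecdysone-inducible HTT exon1 Q103-GFP, induced by 100 nM tebufenozide, given compounds in a concentration series. GFP aggregates (1–25 um, 6 SD above background) counted in lysates by laser-scanning cytometry, 488 nm excitation.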
Numbers without * were called inactive; i = inactive; u = inconclusive; x = no result shown; ! = not active in a repeat; [ ] = dose if it differs, or a comment. Sampled rows, rich in hits. Any-hit rate of the full collection: about 2.8%. Calls come from the whole dose curve; as a rule, active = well fitted curve in the direction sought with a large enough effect; inconclusive = small, poorly fitted or top-dose-only effect, or another doubt; inactive = no such curve, though single readings can be large; an effect the other way counts as inactive or inconclusive. Potency is the fitted concentration of half-maximal effect.

SMILES | HepG2 tox | ATXN2 expr inh | S2 tox | HTT ATP protect | TGFb SMAD3 inh | HttQ103 aggreg
CCCc1nc2c(=O)n(C)c(=O)nc-2n(C)n1 | 1.1µM* | 4.2µM* | x | -172% | 1.1µM* | 6.3µM*
NC(N)=NC(N)=Nc1c(F)c(F)c(F)c(F)c1F | x | x | x | 13%[10 µM] | x | x
Cc1cc(NC(=O)c2ccoc2C)ccc1Br | -51% | 50% | i | x | 16µM* | x
c1ccc2nc(-c3ccc(N4CCOCC4)cc3)ccc2c1 | -20% | 3.5µM* | i | -65%[10 µM] | u | 6%
O=C(CN1C(=O)COc2ccc(S(=O)(=O)N3CCCCCC3)cc21)NCc1ccc(Cl)cc1 | -4% | x | x | x | 10µM* | x
O=C(NCC1CCN(Cc2ccc(F)cc2)CC1)C1CCCN(c2ncnc3c2nc2n3CCCCC2)C1 (stereo not drawn) | -52% | x | u | x | 13µM* | x
O=C(Nc1cc(Cl)cc(Cl)c1)c1ccc(F)c(S(=O)(=O)NCc2ccccc2Cl)c1 | -111% | x | x | x | u | x
CCN(CC)S(=O)(=O)c1ccc(Oc2cccc(C(C)=O)c2)nc1 | -21% | -2% | i | 7% | 8% | 5.6µM*
CC(=O)N1CCc2c(sc(NC(=O)Cc3ccc(F)cc3)c2C(N)=O)C1 | 11µM* | x | i | x | 4% | x
Cc1ccc(C(=O)Nc2ccc3c(c2)OCCO3)c(C)c1 | -30% | 5µM* | i | x | 10% | x
CN(N=O)c1ccc(/C=C/c2ccnc3ccccc23)cc1 | -29% | x | x | x | -5% | x
Cc1sc(NC(=O)c2ccco2)c(C(c2ccc(F)cc2)N2CCN(C)CC2)c1C (stereo not drawn) | 11µM* | 1%[11.3 µM] | i | -56% | 16µM* | u
O=C(Nc1nc(COc2ccccc2)cs1)C12CC3CC(CC(C3)C1)C2 | -18% | 48% | i | -125% | u | 11µM*
CCC(CO)Oc1cc(NCc2ccc(C(C)(C)C)cc2)c2ncn(C(C)C)c2c1 (stereo not drawn) | -88% | u | 32µM* | x | u | x
CCC1CCCCN1CCCNC(=O)c1ccc2c(c1)N(Cc1ccc(Cl)cc1)C(=O)c1ccccc1S2(=O)=O (stereo not drawn) | 11µM* | 28µM* | i | x | u | x
Cc1ccccc1NC(=O)c1ccccc1NC(=O)c1ccccc1Cl | -7% | x | x | x | -5% | x
CCc1nc2cc(Cl)c(Cl)cc2[nH]1 | 0% | -12% | i | -1%[0.074 µM] | 22% | 11µM*
CC1(OC(=O)c2cnc3ccccc3n2)C(=O)C=C2C=C(c3ccsc3)OC=C2C1=O (stereo not drawn) | x | x | x | 20% | x | x
C(=Nc1ccc2ccccc2n1)c1ccccn1 | 5% | x | x | x | 4% | x
COc1ccccc1C(CCNCc1ccc(N(C)C)cc1)c1ccc(OC(C)C)cc1 (stereo not drawn) | -113% | x | 32µM* | x | u | x
CCCCCCOc1ccc(N2C(=O)CC(S/C(N)=N/N=C(\C)c3cccs3)C2=O)cc1 (stereo not drawn) | -67% | -9% | i | 0.79µM* | u | -1%
Cc1onc(-c2ccccc2)c1C(=O)N/N=C/c1ccco1 | -68% | 1% | i | -2%[10 µM] | -11% | 0%[9.22 µM]
O=C1OC2(c3ccccc31)c1cc(Br)c(O)c(Br)c1Oc1c2cc(Br)c(O)c1Br | x | -2% | i | x | x | x
CCN(CC)CCNC(=O)CSc1c2c(nc3cc(Cl)ccc13)CCCC2 | -79% | x | x | x | 18µM* | u
COc1ccc(Br)cc1/C=N/NC(=O)c1ccc(COc2ccc3c(c2)CCC3)o1 | 8% | 45% | i | -13% | 0% | 1%
SMILES | HepG2 tox | ATXN2 expr inh | S2 tox | HTT ATP protect | TGFb SMAD3 inh | HttQ103 aggreg
CCC1(C2CCN(Cc3cccc4ccccc34)CC2)NC(=O)N(Cc2ccc3c(c2)OCO3)C1=O (stereo not drawn) | x | x | i | x | x | x
CC(C)C[C@@H](C(=O)N[C@H](C(=O)OC1CCCC1)c1ccccc1)[C@H](O)C(=O)NO | x | 22µM* | x | x | x | x
COc1ccc(C2C=C3CNS(=O)(=O)C3CC2OC(=O)c2ccc(C(F)(F)F)cc2)cc1 (stereo not drawn) | -88% | x | x | x | 14µM* | x
C[C@H](CCC(=O)O)[C@H]1CCC2C3C[C@H](O)[C@@H]4C[C@H](O)CC[C@]4(C)C3CC[C@@]21C (stereo partly drawn) | x | 0% | x | x | x | x
COCCNC(=O)C1(C)CCCN(CCC(=O)c2ccc(Br)cc2)C1 (stereo not drawn) | 13µM* | -23% | u | x | 16µM* | x
COc1cc(CNC(=O)Nc2nc(C(N)CCc3ccccc3)cs2)cc(OC)c1OC (stereo not drawn) | -88% | u | u | x | u | x
CC(=O)N1CCC(C(=O)N2CCN(S(=O)(=O)c3ccc(Cl)s3)CC2)CC1 | 14µM* | -10% | i | x | -16% | x
O=C(Nc1nc2c(s1)CCCC2)c1cccnc1 | -43% | -16% | i | 19% | -4% | -5%
O=C1C=C(c2ccc(Cl)c(C(F)(F)F)c2)C[C@@H](c2ccc(F)cc2)C1 | -32% | -22% | u | x | u | x
Cc1ccc(C(c2c(NC(=O)c3ccco3)sc(C)c2C)N2CCOCC2)cc1 (stereo not drawn) | -9% | x | i | x | -2% | x
Cc1cccc(N2CCN(c3nc4ccccc4c(=O)n3-c3ccc(Cl)cc3)CC2)c1C | -23% | x | x | x | -12% | x
CNc1c(Br)cc(C(O)C2=CCc3ccccc32)cc1Br (stereo not drawn) | -37% | x | x | x | -25% | x
FC(F)(F)c1ccccc1Cc1c(-c2ccc(Cl)cc2)nc2ccc(Cl)cn12 | -40% | 58% | i | x | u | x
CNc1ncnc(Sc2nc(N)nc3nc[nH]c23)c1[N+](=O)[O-] | -61% | u | u | -32%[10 µM] | u | x
CC(C)Cc1ccc(C(C)/C=C2/CCC(CN3CCCCC3)C2=O)cc1 (stereo not drawn) | -72% | u | x | x | 16µM* | x
COc1cc(=O)n2c(c1C(=O)N(C)Cc1nccs1)CCN(Cc1cccc(F)c1F)CC2 | x | x | i | x | x | x
CCCCC/C=C\C\C=C/C=C/C=C/[C@@H](SC[C@H](NC(=O)CC[C@H](N)C(=O)O)C(=O)NCC(=O)O)[C@@H](O)CCCC(=O)O | x | x | x | 12% | x | x
Cc1oc(-c2ccccc2NC(=O)c2ccsc2)nc1CN(C)Cc1ccc2c(c1)CCCN2C | x | x | i | x | x | x
N#Cc1ccc(-c2nc3ccc(Cl)cn3c2Cc2ccccc2C(F)(F)F)cc1 | -19% | 12% | i | x | u | x
NC(=NCCCCCCN=C(N)/N=C(\N)Nc1ccc(Cl)cc1)/N=C(\N)Nc1ccc(Cl)cc1 | -28% | 20µM*! | 32µM*! | -98% | u | 14µM*
CC1=CC(C)(C)N2C(=O)C3(NCCc4c3[nH]c3ccccc43)c3cc(C)cc1c32 (stereo not drawn) | -2% | -20% | 22µM* | -25%[10 µM] | u | -8%[9.22 µM]
C#CCN(C[C@@H]1[C@@H](OC(=O)NCc2ccc(OC)c(OC)c2)[C@@H](OC(=O)NCc2ccc(OC)c(OC)c2)Cn2c(=O)ccc(=O)n21)S(=O)(=O)c1ccc(C)cc1 | -23% | u | 20µM* | x | u | x
